Reference: PubChem BioAssay (NCI)
Compounds without any hit were thinned out: in the full panel of roughly 79,000, 15% have a hit. Rule as the data show it: active = growth inhibition above about 70%; inactive = the rest.

What was measured:
[1] = NCI Yeast Anticancer Drug Screen. Data for the rad50 strain (AID 155);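 also: 0% = growth of vehicle-only cultures of the same strain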; conditions: S. cerevisiae rad50 strain growth inhibition; at 50.0 µM; stronger effect = higher value
In short: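 Relative growth inhibition (compound vs vehicle) was measured in yeast with a defined repair-gene alteration.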

[2] = NCI Yeast Anticancer Drug Screen. Data for the mec2-1 strain (AID 157); conditions: S. cerevisiae mec2-1 strain, at 50.0 µM, stronger effect = higher value
In short: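 Compounds were applied to mec2-1 yeast cells. Their growth was then compared with that of vehicle-treated cultures to give growth inhibition.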

[3] = NCI Yeast Anticancer Drug Screen. Data for the sgs1 mgt1 strain (AID 161);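 also: 0% = growth of cultures given vehicle only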; conditions: S. cerevisiae sgs1 mgt1 strain, at 50.0 µM, stronger effect = higher value
In short: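 Compounds are added to genetically altered yeast, and growth is compared with cultures given vehicle alone to give percent inhibition.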

[4] = NCI Yeast Anticancer Drug Screen. Data for the cln2 rad14 strain (AID 165);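 also: 0% = growth equal to vehicle treated cultures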; conditions: S. cerevisiae cln2 rad14 strain, at 50.0 µM, stronger effect = higher value
In short: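 Strain: cln2 rad14 yeast, altered in cell cycle control and DNA damage repair. Read-out: growth inhibition vs vehicle.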

[5] = NCI Yeast Anticancer Drug Screen. Data for the bub3 strain (AID 167); conditions: S. cerevisiae bub3 mutant strain, at 50.0 µM, stronger effect = higher value
In short: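 Screening used yeast with an engineered genetic alteration affecting cell cycle control. Compound-exposed cultures were compared with vehicle cultures, and reduced growth was taken as inhibition.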

[6] = NCI Yeast Anticancer Drug Screen. Data for the mlh1 rad18 strain (AID 175); conditions: S. cerevisiae mlh1 rad18 strain growth inhibition; at 50.0 µM; stronger effect = higher value
In short: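 A repair-deficient yeast strain is exposed to test compound, and growth is scored relative to vehicle-treated controls.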

Measured: growth inhibition

CCCCNS(=O)(=O)CCCC
inactive: [1] 22.2% | [2] 2.4% | [3] -6.35% | [4] -29.6% | [5] 6.15% | [6] -9.8%

COc1ccc(C2CC(=O)N(c3ncccc3C)C(=O)C2)cc1
inactive: [1] -1% | [2] 6.9% | [3] -1.05% | [4] -21.1% | [5] -18.8% | [6] 3.65%

O=C(O)c1cccc2ccc3cccc(C(=O)O)c3c12
inactive: [1] -5.35% | [2] -6.05% | [3] -0.45% | [4] -74.8% | [5] 2% | [6] -17.2%

O=C1c2ccccc2C(=O)N1Cc1ccccc1-c1c2nc(c(-c3ccccc3CN3C(=O)c4ccccc4C3=O)c3ccc([nH]3)c(-c3ccccc3CN3C(=O)c4ccccc4C3=O)c3nc(c(-c4ccccc4CN4C(=O)c5ccccc5C4=O)c4ccc1[nH]4)C=C3)C=C2
inactive: [1] 11.8% | [2] -1.55% | [3] -0.8% | [4] -3.4% | [5] 13.6% | [6] -14%

CCSC(SCC)C(NC(C)=O)C(OC(C)=O)C(OC(C)=O)C(COC(C)=O)OC(C)=O (configuration not stated)
inactive: [1] 23.4% | [2] -3.25% | [3] -0.2% | [4] 8.25% | [5] -2.7% | [6] 10.6%

Cc1occ(Br)c(=O)c1O
inactive: [1] 12.9% | [2] 12.3% | [3] 17.5% | [4] 25.8% | [5] -0.85% | [6] 15.2%

O=C(O)CS(=O)(=O)Cc1ccccc1
inactive: [1] -12.7% | [2] -9.85% | [3] -9.25% | [4] -60.6% | [5] -7.9% | [6] -6.5%

Cc1ccc(-n2cnc3c(Cl)ncnc32)cc1
inactive: [1] -18.1% | [2] -0.05% | [3] -12.1% | [4] -15.2% | [5] -16.8% | [6] 3.3%

Cc1c(C)c(C)c(CN2CC(=O)c3ccccc3C2=O)c(C)c1C
inactive: [1] 18% | [2] 13.7% | [3] 4% | [4] 14.1% | [5] 10.6% | [6] 15.5%

Cc1ccc(C)c2c(CC(=O)O)c[nH]c12
inactive: [1] -4.35% | [2] -11.2% | [3] -5.9% | [4] -15.6% | [5] 6.05% | [6] -2.5%

CCCC(C)(O)C(C)(C)C (configuration not stated)
inactive: [1] 6.85% | [2] 8.65% | [3] 8% | [4] 11.7% | [5] 28.8% | [6] -2.15%

O=C(O)c1c[nH]c2c([N+](=O)[O-])cccc2c1=O
inactive: [1] 40.4% | [2] 16.5% | [3] 30.7% | [4] 8.5% | [5] 13.6% | [6] 28.4%

NC1=NN(c2ccccc2)C(=O)C1C(=O)CCC(=O)Nc1cccc(Cl)c1 (configuration not stated)
inactive: [1] 9.9% | [2] -1.8% | [3] -11.4% | [4] 18.2% | [5] 5.35% | [6] 2.1%

FC(F)Cc1ccccc1
inactive: [1] 3.55% | [2] -0.75% | [3] 11.1% | [4] -7.15% | [5] -1.5% | [6] -6.6%

N#CC(C#N)N=Cc1ccncc1
inactive: [1] 14.2% | [2] 12.2% | [3] -21.6% | [4] -12.8% | [5] -1.1% | [6] -29.2%

C=CCC1(CO)CCCCC1O (configuration not stated)
inactive: [1] 1.6% | [2] 1.5% | [3] 16.4% | [4] -73.4% | [5] 10.3% | [6] 3.2%

CCC(=O)c1cc(-c2cc(C(=O)CC)[nH]n2)n[nH]1
inactive: [1] -27.5% | [2] 3.95% | [3] -5.7% | [4] -18.4% | [5] 2.15% | [6] 3.85%

CCOc1ccc(CO)cc1
inactive: [1] 8.5% | [2] 0.2% | [3] 8.55% | [4] 34% | [5] -8.95% | [6] -38.8%

CC(CC#N)NC(=O)C1CCC(N)=N1 (configuration not stated)
inactive: [1] -14.3% | [2] -18.2% | [3] -8.95% | [4] 1.4% | [5] -7.35% | [6] -9.9%

O=C1C2CSCN2C(=O)C2CSCN12 (configuration not stated)
inactive: [1] 5% | [2] 4.45% | [3] 5.7% | [4] 12.1% | [5] 8.8% | [6] 4.5%

CC1=C/C(=N\NC(N)=S)C(C(O)(C(F)(F)F)C(F)(F)F)C(C)(C)C1 (configuration not stated)
inactive: [1] 65.9% | [2] 30.6% | [3] 47% | [4] 20.2% | [5] 41.5% | [6] 59.8%

CCOC(=O)NC(=O)c1cn(CC(=O)NCC(=O)NCC(=O)NCCCN2CCN(CCCNC(=O)CNC(=O)CNC(=O)Cn3cc(C(=O)NC(=O)OCC)c(=O)[nH]c3=O)CC2)c(=O)[nH]c1=O
inactive: [1] -5% | [2] 2.4% | [3] -6.85% | [4] -23.2% | [5] -1.05% | [6] -15.8%

Cc1ccc(Cl)cc1NC(=O)Nc1ccc(Cl)c(Cl)c1
inactive: [1] -13.1% | [2] -11.1% | [3] -4.25% | [4] -4.5% | [5] 18.2% | [6] -4.75%

CC(=O)Nc1ccc(S(=O)(=O)N/N=C/c2ccco2)cc1
inactive: [1] 23.1% | [2] 1.2% | [3] 5.7% | [4] -30.6% | [5] 4.1% | [6] 33.6%

O=C(O)c1cc(C2CC2)nc2ccc(Br)cc12
inactive: [1] 13.6% | [2] 1.7% | [3] 2.2% | [4] 6.55% | [5] -5.6% | [6] 19.8%

Oc1cc2c(cc1C(c1ccc(F)cc1)N1CCCC1)OCO2 (configuration not stated)
inactive: [1] 33.1% | [2] 19.5% | [3] 39.9% | [4] -15.6% | [5] 37.9% | [6] 35.1%

Cc1cc(=O)oc2c1c(C)nn2-c1cccc(Cl)c1
inactive: [1] -14.5% | [2] -13.2% | [3] 4.05% | [4] -60.9% | [5] -5.1% | [6] -1.85%

C=CCN(CC=C)c1nc(N)c2ccc(Cl)cc2n1
inactive: [1] -8% | [2] -8% | [3] -6.65% | [4] -52.4% | [5] -10.8% | [6] -6.45%

CCCCc1c(O)c(N=NC(N)=S)c2ccccc2c1O
inactive: [1] 14.9% | [2] 8.45% | [3] 36.8% | [4] -22.1% | [5] 32.6% | [6] 43.5%

N#CCC(=O)N/N=C(\C(=O)Nc1ccc(Cl)c(Cl)c1)C1CN(c2ccccc2)N=C1N (configuration not stated)
inactive: [1] 24.4% | [2] 6.9% | [3] -11.8% | [4] -44.4% | [5] 0.45% | [6] -8.4%

Oc1c2cccc1Cc1cccc3c1OCCOCCOCCOCCOc1c(cccc1Cc1cccc(c1O)C3)C2
inactive: [1] 9.1% | [2] 12.8% | [3] 9.45% | [4] 13.8% | [5] 12.4% | [6] -6.05%

c1ccc(C2=Nc3ccccc3-c3ccccc3N2)cc1
inactive: [1] -2.95% | [2] -1.35% | [3] -6.05% | [4] -28.4% | [5] -4.75% | [6] -8.05%

CCOC(=O)c1c(NNc2ccccc2)nc2ccccc2c1-c1ccccc1
inactive: [1] 25.1% | [2] -2.05% | [3] 11.1% | [4] 22.4% | [5] -10.3% | [6] -1.7%

O=S1(=O)CC(N2CCCCC2)C1
inactive: [1] -3.95% | [2] 2.05% | [3] 17.3% | [4] -40.9% | [5] -3% | [6] -13.3%

CCCCOC1OC[N+](C)(C)CC1(C)C (configuration not stated)
inactive: [1] 20.2% | [2] -2.65% | [3] -10.1% | [4] 3.7% | [5] -0.45% | [6] 26.2%

CCOC1(c2ccccc2)NC(=O)NC1(OCC)c1ccccc1 (configuration not stated)
inactive: [1] 14.2% | [2] 5.75% | [3] 18% | [4] -20.1% | [5] 0.05% | [6] -9.6%

O=C(NO)c1ccc(O)c(O)c1
inactive: [1] 2.1% | [2] 14.4% | [3] 5.55% | [4] -8.25% | [5] -8.45% | [6] -39%

COC1Cc2c(C)c(OC(C)=O)c3cccnc3c2O1 (configuration not stated)
inactive: [1] 18.6% | [2] -17.4% | [3] 10.8% | [4] 18.6% | [5] 4.25% | [6] 5.65%

NC12CC3CC(C1)CC(Cl)(C3)C2
inactive: [1] -12.6% | [2] -26.9% | [3] -32.4% | [4] -3.5% | [5] -35.9% | [6] 4.1%

CN(C)c1ncnc2ncn(C3OC(CO)C(O)C3O)c12 (configuration not stated)
inactive: [1] 67.6% | [2] 46.6% | [3] 60.2% | [4] 7.3% | [5] -13.2% | [6] 61.7%

O=C(c1cccc(Cl)c1)c1cccc2ccccc12
inactive: [1] -1.7% | [2] 5.6% | [3] 19.6% | [4] -37% | [5] 41.9% | [6] -10.2%

O=C(O)c1ccccc1SC(Sc1ccccc1C(=O)O)c1ccc2c(c1)OCO2
inactive: [1] 11.3% | [2] -11.9% | [3] 2.85% | [4] -11.6% | [5] 33.6% | [6] 28%
